Laboratory results: PubChem BioAssay AID1159580 (chemical genetic matrix, 2015)
Where “and” joins values, the source holds several entries; their conditions need not be identical. Equal values may be shown once. Hit rate of the full screen: of about 5,500 compounds, about 2,000 (36%) were called active. Not shown: some 18% with an inconclusive outcome. No stated cut-off is given here; in the data, active means normalized growth mostly below about 0.91 (no sharp cut-off); inconclusive means no clear call, values can overlap the other calls; inactive means mostly above about 0.92. The list shows a part of the results.

Test: chemical genetic growth profiling, strain panel (AID 1159580);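 further: tested at 20 µM; growth read once vehicle control cultures reached saturation at 30 °C; 1 = growth at the plate median or of vehicle wells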
Conditions: S. cerevisiae deletion strains, growth OD

Measured: normalized growth

CCn1cc(C(=O)O)c(=O)c2ccc(C)nc21
active: locus YAL021C, strain ccr4, stronger effect = lower value 0.805 | locus YAL026C, strain drs2, stronger effect = lower value 0.855 | locus YAL030W, strain snc1, stronger effect = lower value 0.917 | locus YBR229C, strain ROT2, stronger effect = lower value 0.914 | locus YBR279W, strain paf1, stronger effect = lower value 0.924 | locus YDL040C, strain nat1, stronger effect = lower value 0.923 | locus YDL192W, strain arf1, stronger effect = lower value 0.9 | locus YDR137W, strain rgp1, stronger effect = lower value 0.345 | locus YDR195W, strain ref2 0.691 | locus YGL167C, strain pmr1, stronger effect = lower value 0.912 | locus YGL173C, strain kem1, stronger effect = lower value 0.799 | locus YGL240W, strain doc1, stronger effect = lower value 0.834 | locus YHR094C, strain hxt1, stronger effect = lower value 0.923 | locus YHR129C, strain ARP1, stronger effect = lower value 0.918 | locus YIR030C, strain dcg1, stronger effect = lower value 0.914 | locus YJL134W, strain LCB3, stronger effect = lower value 0.92 | locus YJL168C, strain set2, stronger effect = lower value 0.895
inactive: locus YAL013W, strain DEP1, stronger effect = lower value 0.938 and 0.977 | locus YAL040C, strain CLN3, stronger effect = lower value 0.961 | locus YBL061C, strain skt5, stronger effect = lower value 0.928 | locus YBR009C, strain hhf1, stronger effect = lower value 0.947 | locus YBR021W, strain FUR4, stronger effect = lower value 1.09 | locus YBR023C, strain chs3, stronger effect = lower value 0.945 | locus YBR171W, strain sec66, stronger effect = lower value 0.931 | locus YBR231C, strain swc5, stronger effect = lower value 0.936 | locus YCL011C, strain gbp2, stronger effect = lower value 0.939 | locus YCL016C, strain dcc1, stronger effect = lower value 0.945 | locus YCL029C, strain bik1, stronger effect = lower value 0.935 | locus YCL061C, strain MRC1 (second series), stronger effect = lower value 0.961 | locus YCL061C, strain MRC1, stronger effect = lower value 0.936 | locus YCL069W, strain vba3, stronger effect = lower value 0.943 | locus YCR088W, strain abp1, stronger effect = lower value 0.953 | locus YDL005C, strain med2, stronger effect = lower value 0.983 | locus YDL035C, strain GPR1, stronger effect = lower value 0.963 | locus YDL074C, strain BRE1, stronger effect = lower value 1.06 | locus YDL101C, strain DUN1, stronger effect = lower value 0.941 | locus YDL134C, strain PPH21, stronger effect = lower value 0.912 | locus YDL185W, strain tfp1, stronger effect = lower value 0.924 | locus YDR001C, strain nth1, stronger effect = lower value 0.94 | locus YDR069C, strain doa4, stronger effect = lower value 0.932 | locus YDR101C, strain arx1, stronger effect = lower value 0.92 | locus YDR150W, strain NUM1, stronger effect = lower value 0.936 and 0.96 | locus YDR159W, strain sac3, stronger effect = lower value 1.07 | locus YDR162C, strain NBP2, stronger effect = lower value 0.936 | locus YDR297W, strain sur2, stronger effect = lower value 0.928 | locus YDR318W, strain mcm21, stronger effect = lower value 0.963 | locus YDR334W, strain swr1, stronger effect = lower value 0.916 | locus YDR335W, strain msn5, stronger effect = lower value 0.937 | locus YDR363W, strain ESC2, stronger effect = lower value 0.965 | locus YDR388W, stronger effect = lower value 0.941 | locus YDR392W, strain spt3, stronger effect = lower value 1.03 | locus YDR502C, strain sam2, stronger effect = lower value 0.961 | locus YEL003W, strain gim4, stronger effect = lower value 0.939 | locus YEL037C, strain rad23, stronger effect = lower value 0.926 | locus YEL061C, strain CIN8 (second series), stronger effect = lower value 0.935 | locus YEL061C, strain CIN8, stronger effect = lower value 0.946 | locus YER002W, strain NOP16, stronger effect = lower value 0.958 | locus YER015W, strain faa2, stronger effect = lower value 0.947 | locus YER016W, strain bim1, stronger effect = lower value 0.924 | locus YER110C, stronger effect = lower value 0.9 | locus YER111C, strain swi4, stronger effect = lower value 0.966 | locus YER155C, strain BEM2 (second series), stronger effect = lower value 0.943 | locus YER155C, strain BEM2, stronger effect = lower value 0.951 | locus YER167W, strain BCK2, stronger effect = lower value 0.988 | locus YFR010W, strain ubp6, stronger effect = lower value 0.974 | locus YGL078C, strain dbp3, stronger effect = lower value 0.947 | locus YGL086W, strain mad1, stronger effect = lower value 0.954 | locus YGL227W, strain vid30, stronger effect = lower value 0.939 | locus YGL248W, strain PDE1, stronger effect = lower value 0.906 | locus YGL253W, strain hxk2, stronger effect = lower value 0.957 | locus YGR078C, strain PAC10, stronger effect = lower value 0.997 | locus YGR135W, strain pre9, stronger effect = lower value 0.916 | locus YGR229C, strain SMI1, stronger effect = lower value 1 and 0.98 | locus YHR013C, strain ard1, stronger effect = lower value 1.02 | locus YHR027C, strain rpn1, stronger effect = lower value 0.938 | locus YHR030C, strain SLT2, stronger effect = lower value 0.921 and 0.918 | locus YHR079C, strain IRE1 (second series), stronger effect = lower value 0.932 | locus YHR079C, strain IRE1, stronger effect = lower value 0.97 | locus YHR142W, strain chs7, stronger effect = lower value 0.979 | locus YHR200W, strain rpn10, stronger effect = lower value 0.963 | locus YIL066C, strain RNR3, stronger effect = lower value 0.972 | locus YIL073C, strain SPO22, stronger effect = lower value 0.97 | locus YIL125W, strain kgd1, stronger effect = lower value 0.951 | locus YJL092W, strain hpr5, stronger effect = lower value 0.961 | locus YJL095W, strain BCK1 (second series), stronger effect = lower value 0.942 | locus YJL095W, strain BCK1, stronger effect = lower value 0.949 and 0.948 | locus YJL115W, strain asf1, stronger effect = lower value 0.956 | locus YJL129C, strain trk1, stronger effect = lower value 0.972 | locus YJL154C, strain vps35, stronger effect = lower value 0.959 | locus YJL164C, strain tpk1, stronger effect = lower value 0.946 | locus YJL166W, strain qcr8, stronger effect = lower value 0.94 | locus YJL187C, strain SWE1 (second series), stronger effect = lower value 0.93 | locus YJR043C, strain POL32, stronger effect = lower value 0.967 | locus YJR066W, strain TOR1, stronger effect = lower value 0.899 | locus YJR075W, strain HOC1, stronger effect = lower value 0.972 and 0.961
